Bioassay records deposited in PubChem BioAssay by National Center for Advancing Translational Sciences (NCATS).
PI5P4Ka inh: blocks human PI5P4K alpha kinase activity; PI5P4Kalpha enzyme, ADP-Glo luminescence, 60 min; active compounds read low; P48426; AID 652105; max response, %; 330,000 compounds, 1.2% hits; active means max response of -50% or lower; inconclusive means between -30% and -50%; inactive means -30% or higher; further: value at the top dose of about 77 µM
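Quantitative HTS of the MLSMR library against PI5P4Kalpha with substrate. ATP added last at 5 microM final; room temperature, 60 minutes. Remaining ATP depleted, ADP converted and read as luminescence.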
JMJD2E inh: inhibitors of human JMJD2E histone demethylase | B2RXH2 | AID 2147 | JMJD2E catalytic domain, FDH-coupled NADH fluorescence (FDH is formaldehyde dehydrogenase) | Potency, µM (doses to about 57.1 µM), most hits filed as inhibitors | 230,000 compounds, 1.6% hits; active means well fitted inhibition curve with a large enough effect, not every such curve was filed as active; inconclusive means small, poorly fitted or top-dose-only effect, or another doubt; inactive means no such curve, though single readings can be large or run the other way; further: nearly all actives have a fitted effect of over 50% in size
L3MBTL1 inh: inhibitors of human L3MBTL1; Q9Y468; AlphaScreen L3MBTL1–H3K9me1 peptide binding; Potency, µM (top dose mostly 57.1 µM), hits mostly inhibitors; 230,000 compounds, 0.66% hits; AID 485360; further: nearly all actives have a fitted effect of over 60% in size
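AlphaScreen proximity signal between nickel-chelate acceptor and streptavidin donor beads (final 10 ug/mL) reports binding of 50 nM L3MBTL1 to 75 nM biotin-H3 K9me1 peptide; complex incubated with compounds 30 min at room temperature; cefsulodin titration as control.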
JMJD2A Tudor: blocks the human JMJD2A Tudor domain. O75164. AlphaScreen JMJD2A-Tudor / H3K4me3 peptide binding. Potency, µM (titrated, usually from 114 µM), actives largely listed as inhibitors. 390,000 compounds, 4.4% hits. AID 504339; further: nearly all actives have a fitted effect of over 50% in size
Target sequence (O75164 whole entry, looked up, the tested form may be a part): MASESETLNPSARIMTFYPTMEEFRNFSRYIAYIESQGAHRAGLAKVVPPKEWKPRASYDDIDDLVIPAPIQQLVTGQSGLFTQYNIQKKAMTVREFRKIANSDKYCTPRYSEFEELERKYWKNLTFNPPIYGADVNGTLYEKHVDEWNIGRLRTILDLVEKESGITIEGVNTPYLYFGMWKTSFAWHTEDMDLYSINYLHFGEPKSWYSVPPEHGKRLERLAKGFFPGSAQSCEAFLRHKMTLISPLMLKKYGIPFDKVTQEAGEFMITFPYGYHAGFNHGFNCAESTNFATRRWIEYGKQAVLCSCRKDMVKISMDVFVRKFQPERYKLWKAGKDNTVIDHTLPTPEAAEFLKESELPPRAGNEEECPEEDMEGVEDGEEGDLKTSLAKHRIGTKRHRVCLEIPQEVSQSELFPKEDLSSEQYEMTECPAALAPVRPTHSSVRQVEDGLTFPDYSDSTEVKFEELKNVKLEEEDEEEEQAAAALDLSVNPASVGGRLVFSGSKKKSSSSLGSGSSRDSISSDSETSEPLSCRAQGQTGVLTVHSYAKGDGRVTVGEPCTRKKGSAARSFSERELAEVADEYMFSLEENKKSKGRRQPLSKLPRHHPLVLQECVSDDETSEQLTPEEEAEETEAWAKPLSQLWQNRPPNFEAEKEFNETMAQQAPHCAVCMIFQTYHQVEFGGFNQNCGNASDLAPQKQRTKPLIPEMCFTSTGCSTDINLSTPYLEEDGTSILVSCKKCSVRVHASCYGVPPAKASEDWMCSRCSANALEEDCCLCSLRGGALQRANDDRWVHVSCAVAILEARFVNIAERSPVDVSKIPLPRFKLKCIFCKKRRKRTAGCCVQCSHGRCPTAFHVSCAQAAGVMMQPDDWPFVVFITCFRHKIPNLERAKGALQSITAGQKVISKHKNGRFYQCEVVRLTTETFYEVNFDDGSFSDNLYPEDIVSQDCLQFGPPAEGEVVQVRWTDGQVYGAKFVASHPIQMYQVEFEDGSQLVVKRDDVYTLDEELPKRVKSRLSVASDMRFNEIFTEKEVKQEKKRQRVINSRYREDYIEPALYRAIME
BAZ2B inh: blocks human BAZ2B. Q9UIF8. AlphaScreen BAZ2B-H3K14Ac peptide displacement. Potency, µM (doses to about 114 µM), most hits filed as inhibitors. 360,000 compounds, 4.4% hits. AID 504333; further: nearly all actives have a fitted effect of over 60% in size
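AlphaScreen displacement of biotin-H3(5-23)K14Ac peptide (50 nM final) from BAZ2B (50 nM final) in PBS pH 7.4, 0.01% Tween-20; complex preformed 30 min RT, then compounds (top 110 uM) 30 min RT, beads 20 min dark.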
HP1b chromo inh: blocks HP1-beta chromodomain binding to methylated histone tails. P83916. AlphaScreen HP1-beta / biotin-H3K9me3 peptide binding. 390,000 compounds, 0.56% hits. AID 540317. Potency, µM (top dose mostly 114 µM), actives largely listed as inhibitors; further: nearly all actives have a fitted effect of over 70% in size
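Compound inhibition of the preformed complex between 50 nM HP1-beta and 50 nM biotinylated H3K9me3 peptide was read by AlphaScreen. Buffer was PBS pH 7.4 with 0.01% Tween-20. Incubations ran 30 min at room temperature, with 10 ug/mL donor/acceptor beads.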
ADP-Glo interf: ADP-Glo luciferase interference, PI5P4K counter-screen | shares compounds with PI5P4Ka inh | ADP-Glo detection counter-screen, luciferase luminescence, no enzyme | Potency, µM (titrated, usually from 76.9 µM), actives largely listed as inhibitors | 1,100 tested, under 10 active | AID 743285
A number is an active result; - = inactive; ? = inconclusive; . = not tested or not shown; ! = a repeat was not active; [ ] = remark or other dose. An excerpt weighted towards active compounds, which were near 5.7% of everything screened. Unless noted, the call rests on the fitted dose curve; in most records, active means well fitted curve in the direction sought with a large enough effect; inconclusive means small, poorly fitted or top-dose-only effect, or another doubt; inactive means no such curve, though single readings can be large; an effect the other way counts as inactive or inconclusive.

SMILES | PI5P4Ka inh | JMJD2E inh | L3MBTL1 inh | JMJD2A Tudor | BAZ2B inh | HP1b chromo inh | ADP-Glo interf
C=CCn1c(SCc2nc3sc(C(=O)O)c(C)c3c(=O)[nH]2)nnc1-c1ccc(F)cc1 | ? | - | - | - | - | - | .
O=C(NCC1CC1)c1ccc(Nc2nc3ccc(Br)cc3[nH]2)cc1 | -55.9 | ? | - | 20µM | - | ? | -
COc1ccc(-c2nnc(C)c3nocc23)cc1 | -66 | . | . | ? | - | - | -
CCCNc1c(F)c(F)c2c(C)c3ccccc3nc2c1F | -66 | - | - | - | - | - | -
COCCNC(=O)C1CCCN(Cc2cccc(C#N)c2)CC1 (centres undefined) | - | . | . | . | . | . | .
Cc1cccc(S(=O)(=O)NC(=O)C2(C)CCN2C(=O)Cc2ccccc2)c1 (centres undefined) | - | . | . | . | . | . | .
COc1ccc(-c2csc(Nc3cc(C)ccn3)n2)cc1C | - | . | . | ? | - | - | .
CCOC(=O)N1CCN(C(=O)CCS(=O)(=O)c2ccc3c(c2)CCN3C(=O)CC)CC1 | ? | . | . | - | - | - | -
CN1CCN(S(=O)(=O)c2ccc(N3CCc4ccccc4C3)nc2)CC1 | -69.5 | - | - | 8.91µM | - | - | -
Cc1nnc(SCC(=O)Nc2sc3c(c2C(N)=O)CCC(C)C3)[nH]c1=O (centres undefined) | -54 | . | - | ? | - | - | -
Cc1cccc(N2CC(C)Cn3c2nc2c3c(=O)n(CC(=O)O)c(=O)n2C)c1 (centres undefined) | . | . | . | - | - | - | .
Cc1ccc([N+](=O)[O-])cc1Nc1nc(N2CCOCC2)nc(N2CCOCC2)n1 | -74 | - | - | - | - | - | -
C(=N\Nc1ncnc2ccccc12)/c1ccccc1 | - | - | ? | -[11.4 µM] | ? | - | .
O=C(O)c1cccc(NC(=O)c2cn(-c3ccccc3)nc2-c2cc3ccccc3o2)c1 | -52.6 | - | - | - | 50.1µM | - | -
Cc1ccc(CNC(=O)c2cc(S(=O)(=O)N3CCCCC3)ccc2N2CCOCC2)cc1 | - | . | - | - | - | - | .
Cc1cccc(C(=O)Nc2cccc(OCc3cc(=O)n4cccc(C)c4n3)c2)c1 | . | . | . | - | - | - | .
CCn1c(SCc2nc3sc(C(=O)O)c(C)c3c(=O)[nH]2)nc2ccccc21 | -63.7 | - | . | 39.8µM | 25.1µM | 28.2µM | -
COc1ccccc1-n1c(CNC(=O)c2cccs2)n[nH]c1=S | - | - | . | ? | - | - | .
O=C(O)c1ccc2c(=O)[nH]c(CCl)nc2c1 | -59.1 | ? | - | ? | - | - | -
COCCN(CC(=O)NCC1CCCO1)C(=O)CCC(=O)Nc1ccccn1 (centres undefined) | -51 | - | - | ? | - | - | -
O=C(CCS(=O)(=O)c1ccc(Cl)cc1)Nc1nnc(-c2cccs2)o1 | - | . | - | - | - | - | .
CCc1ccc(C(=O)OCC(=O)N(CCOC)c2c(N)n(Cc3ccccc3)c(=O)[nH]c2=O)cc1 | - | . | - | - | - | - | .
O=C(NC1CCCCC1)C(c1ccccc1)n1c(=O)c(-c2cc3ccccc3[nH]2)nc2ccccc21 (centres undefined) | - | . | . | . | . | . | .
Cc1ccc(CNC(=O)CCS(=O)(=O)c2ccc(Cl)cc2)cc1 | -93.9 | - | - | - | - | - | -
Cc1ccccc1Nc1nc(C#N)nc(NC2CCCC2)n1 | . | . | . | - | . | . | .
SMILES | PI5P4Ka inh | JMJD2E inh | L3MBTL1 inh | JMJD2A Tudor | BAZ2B inh | HP1b chromo inh | ADP-Glo interf
Cc1ccc(S(=O)(=O)N2[C@@H](c3ccc(C(C)(C)C)cc3)C(C(=O)O)=CC[C@H]2c2ccc(C(C)C)cc2)cc1 | -63 | . | - | 79µM | . | - | -
COc1ccc2c(c1)c(=O)oc1cc(OCC(=O)N3CCCC(C)C3)ccc12 (centres undefined) | - | ? | - | - | - | - | .
CCN1CCN(Cc2ccc(NC(=O)c3cc(NC(=O)c4cc5cccc(OC)c5o4)cc(OC)c3)cc2C(F)(F)F)CC1 | -61! | ? | . | ? | ? | - | -
CCc1ccc(N2CSC3=C(C#N)C(c4cccs4)CC(=O)N3C2)cc1 (centres undefined) | -68 | ? | - | 32µM | ? | - | -
O=C(NCC(c1ccco1)S(=O)(=O)c1cccs1)c1ccccc1F (centres undefined) | . | . | . | - | - | - | .
COc1ccc(Cl)cc1NC(=O)c1cc(S(=O)(=O)N2CCC(C)CC2)cn1C | . | . | . | - | - | - | .
CC(C)Cc1nnc(NC(=O)CC(=O)Nc2ccccc2C(=O)O)s1 | -57 | ? | . | - | - | - | -
O=C(c1cc2nc(C3CC3)cc(C(F)F)n2n1)N1CCOCC1 | -63 | - | . | - | - | - | -
NS(=O)(=O)c1ccc(NC(=O)c2ccc(S(=O)(=O)N3CCc4ccccc43)cc2)cc1 | -66 | - | . | - | - | - | -
CCN1CCN(Cc2ccc(NC(=O)c3ccc(C)c(NC(=O)c4csc(-c5ccncc5)n4)c3)cc2C(F)(F)F)CC1 | -65 | - | . | ? | ? | - | -
c1ccc(-c2nc3cc4ccccc4cc3[nH]2)nc1 | - | ? | - | - | - | - | .
